# Assay results as given in PubChem BioAssay (Tox21).
# Inconclusive results are not listed. Active and inactive are the calls of the source. Calls come from the whole dose curve; as a rule, active = well fitted inhibition curve with a large enough effect in the repeat runs; inconclusive = weak or mixed curves; inactive = flat fitted curve, though single readings scatter.
# Target: Luciferin 4-monooxygenase (Photinus pyralis) (UniProt P08659)
# Test: qHTS assay to identify small molecule inhibitors of firefly luciferase (AID 1224835); note: nearly all actives have a fitted effect of over 25% in size
# Conditions: purified P. pyralis luciferase, luminescence inhibition; series mostly up to 115 µM; activity change, negative = inhibition: at the top concentration
# Description: U.S. Tox21 Program National Center for Advancing Translational Sciences [NCATS] NIH Chemical Genomics Center [NCGC] U.S. Environmental Protection Agency [EPA] National Institutes of Environmental Health Sciences [NIEHS] National Toxicology Program [NTP] U.S. Food and Drug Administration [FDA] Tox21 Assay Overview: Firefly (Photinus pyralis) luciferase is one of the most commonly used transcriptional reporters. Firefly luciferase reporter-gene assays are generally considered one of the most sensitive assay types (Wood, 1995; Wood, 1998). However, it was initially observed, in 1991, by Thompson et al., that compounds that resemble the substrates of firefly luciferase (FLuc) can act as competitive inhibitors of the enzyme, and that these compounds, upon interaction with luciferase in the cell, can actually stabilize the protein and increase its half-life. Previous profiling work by other groups to determine the prevalence of compounds that affect FLuc enzymatic activity (PubChem AID 411) identified that ~3% of the MLSMR library (then at ~72K) inhibited FLuc. […] Thus the Tox21 10K library is profiled for activity against FLuc using a biochemical assay of purified FLuc and KM concentrations of FLuc substrates (D-luciferin and ATP).
# These assay plates were then treated with 23nL of compound or DMSO using a Kalypsys pin tool, which allows for delivery of a 6-point interplate titration of each compound to the assay plate (quantitative HTS.) 1 uL of firefly luciferase mix (containing 50 mM Tris acetate, pH 7.6, 0.04 uM P. pyralis luciferase, 0.01% Tween, 0.05% BSA and dH2O) was then delivered by FRD to each well. Luciferase activity was then measured using a ViewLux CCD imager.
# % is set by controls: 0 for no effect and ±100 for the full control effect.
# Luciferin 4-monooxygenase (Photinus pyralis), sequence (P08659 whole entry, looked up): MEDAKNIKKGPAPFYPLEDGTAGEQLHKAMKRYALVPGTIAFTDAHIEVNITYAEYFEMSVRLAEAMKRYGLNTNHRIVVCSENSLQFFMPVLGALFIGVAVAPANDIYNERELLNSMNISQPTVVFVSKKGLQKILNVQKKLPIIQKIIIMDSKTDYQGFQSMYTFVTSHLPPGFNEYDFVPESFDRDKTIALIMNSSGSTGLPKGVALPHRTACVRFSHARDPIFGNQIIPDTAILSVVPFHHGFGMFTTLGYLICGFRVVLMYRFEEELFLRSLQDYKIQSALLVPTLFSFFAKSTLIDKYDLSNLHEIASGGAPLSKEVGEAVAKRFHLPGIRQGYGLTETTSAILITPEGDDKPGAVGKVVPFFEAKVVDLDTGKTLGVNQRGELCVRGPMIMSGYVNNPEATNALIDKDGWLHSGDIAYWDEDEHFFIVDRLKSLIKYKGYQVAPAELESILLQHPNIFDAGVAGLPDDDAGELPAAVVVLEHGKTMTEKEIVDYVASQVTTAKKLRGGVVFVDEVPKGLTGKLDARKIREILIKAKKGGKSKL
Structure (SMILES),"activity change, negative = inhibition",Potency
O=C1CCC(=O)N1Cl,4.32% (inactive),–
C=CC/C=C/C,0.473% (inactive),–
CC(=O)CCC1=C(C)CCCC1(C)C,-0.577% (inactive),–
O=C(CN1CCNCC1)NC1CCCCC1,-0.587% [at 52.9 µM] (inactive),–
CC(=O)C1C(=O)C=C(C)OC1=O (stereo not given),1.8% (inactive),–
CCCCCCCCCOC(=O)c1ccccc1C(=O)OCCCCCCCCC,4.14% (inactive),–
Cc1ccc(N)cc1S(=O)(=O)O,-1.09% (inactive),–
N#CCC(=O)NN,0.0665% [at 52.9 µM] (inactive),–
COc1ccc(CCO)cc1,4.79% (inactive),–
Cc1ccc(C)c([N+](=O)[O-])c1,-3.04% (inactive),–
C/C(CC(C)C)=N\O,-0.117% (inactive),–
CN1C[C@@H]2C[C@H]1CN2c1cc2c(cc1F)c(=O)c(C(=O)O)cn2C1CC1,0.0867% [at 23.6 µM] (inactive),–
CCCCCCCCCOC(=O)CCCCC(=O)OCCCCCCC,1.51% (inactive),–
CSc1cnccn1,0.769% (inactive),–
OC1(c2ccc(Cl)cc2)CCNCC1,7.35% [at 52.9 µM] (inactive),–
CC(=O)CC(=O)Nc1ccc(C)cc1C,-0.902% (inactive),–
CCO,0.78% (inactive),–
CC1CCc2c(N3CCC(O)CC3)c(F)cc3c(=O)c(C(=O)O)cn1c23 (stereo not given),2.92% [at 52.9 µM] (inactive),–
CC(O)COC(C)(C)C (stereo not given),0.559% (inactive),–
CC(C)NC(=O)c1ccc(C=O)cc1,–,17.4 µM (active)

Structure (SMILES),"activity change, negative = inhibition",Potency
CC(CO)(CO)CO,0.702% (inactive),–
OC[C@H]1O[C@@H](O[C@@H]2[C@@H](CO)O[C@](O)(CO)[C@H]2O)[C@H](O)[C@@H](O)[C@H]1O,0.591% [at 52.9 µM] (inactive),–
OCCN1CCOCC1,-0.8% (inactive),–
COc1nc(N)nc2nc[nH]c12,-7.78% (inactive),–
CCCCCCCCCCCCCBr,-7.1% (inactive),–
CC(C)NCC(O)c1ccc2ccccc2c1 (stereo not given),5.91% [at 52.9 µM] (inactive),–
CC1OCCC1=O (stereo not given),3.75% (inactive),–
CCC/C=C(\C=O)CC,4.31% (inactive),–
CCNC(=O)NCc1cccc(Cl)c1,-4.08% [at 52.9 µM] (inactive),–
CC(=O)Nc1ccc(OC(=O)c2ccccc2OC(C)=O)cc1,-1.9% [at 52.9 µM] (inactive),–
CC(C)=CCC/C(C)=C/COC=O,1.99% (inactive),–
CC(S)C(C)S (stereo not given),-0.147% (inactive),–
O=C(O)[C@H](O)c1ccccc1,2.27% [at 52.9 µM] (inactive),–
CCCC(CC)c1ccccc1 (stereo not given),0.184% (inactive),–
O=Cc1cc2ccccc2o1,-11.4% (inactive),–
CCOC(=O)CC1(C)OCC(C)O1 (stereo not given),2.18% (inactive),–
N#Cc1ccccc1O,-4.36% (inactive),–
CCCCCCCCCCCCCCCCCCOCCO,-2.69% [at 23.6 µM] (inactive),–
CCN1CCCC1CN (stereo not given),-0.0144% [at 52.9 µM] (inactive),–
Cc1ccc(C(C)NC(=O)[C@@H](NC(=O)OC(C)C)C(C)C)cc1 (stereo not given in full),1.71% (inactive),–
